The source made the active and inactive calls.
What was measured:
[1] = test system: Plasmodium falciparum Sir2 (PF13_0152, Sir2A); test: Plasmodium falciparum Sir2A binding compounds – biochemical, small-molecule microarray, 635 nm fluorescence, primary screen (AID 1098); settings: fluorescence 635 nm, higher = more signal;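 further: score merges spot fluorescence intensity with its signal-to-noise ratio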
[2] = probe aDKK1 binding to arrayed compounds – biochemical, biotinylated probe, 635/667 nm fluorescence, primary screen (AID 1099); settings: small-molecule microarray, higher = more signal;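 further: score merges 667nm spot fluorescence with signal to noise across triplicate slides; reference of the scale not given here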
[3] = probe aCHRDL2 binding to arrayed compounds – biochemical, biotinylated probe, 635/667 nm fluorescence, primary screen (AID 1100); settings: small-molecule microarray, higher = more signal
[4] = change in splice reporter luminescence, either direction, cell-based, HEK293, spliceosome inhibition project, primary screen (AID 1101); settings: HEK293 splicing luciferase reporter, 24 h, higher = more signal, called active from +8 up or from −8 down;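 further: HEK293 cells carrying a splicing-competent luciferase reporter gene; test concentration not given here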
[5] = target: Fibroblast growth factor 10 (Homo sapiens) (UniProt O15520); test: compounds binding fibroblast growth factor 10 – biochemical, small-molecule microarray, 635 nm fluorescence, primary screen (AID 1102); settings: FGF10 binding, fluorescence 635 nm, higher = more signal
[6] = test system: glycogen synthase kinase-3 (GSK3A per assay name; protocol says GSK3B); test: compounds binding glycogen synthase kinase-3 – biochemical, small-molecule microarray, 635 nm fluorescence, GSK3A, primary screen (AID 1103); settings: fluorescence 635 nm, higher = more signal; further: the record names both GSK3A and GSK3B
[7] = target: Epidermal growth factor receptor (Homo sapiens) (UniProt P00533); test: compounds binding epidermal growth factor receptor – biochemical, small-molecule microarray, 635 nm fluorescence, primary screen (AID 1104); settings: EGFR binding, higher = more signal;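 further: score merges 667 nm emission intensity with spot signal to noise over triplicate slides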
[8] = target: Follistatin-related protein 3 (Homo sapiens) (UniProt O95633); test: compounds binding follistatin-related protein 3 – biochemical, small-molecule microarray, 635 nm fluorescence, primary screen (AID 1105); settings: FSTL3 binding, higher = more signal;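 further: score merges emission near 667 nm and signal to noise per printed spot across three slides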
[9] = target: Dickkopf-related protein 1 (Homo sapiens) (UniProt O94907); test: small molecules binding DKK1 protein – biochemical, small-molecule microarray, 635 nm fluorescence scan, primary screen (AID 1106); settings: higher = more signal;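 further: score merges emission near 667 nm with signal to noise over three replicate slides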
[10] = test system: Inhibin beta A chain (activin A); test: small molecules binding activin A – biochemical, small-molecule microarray, 635 nm fluorescence scan, primary screen (AID 1107); settings: INHBA, higher = more signal;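 further: mouse activin A protein probed at 4.33 µg/mL on printed slides; score merges bound-protein fluorescence near 667 nm with spot signal-to-noise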

Chain of Epidermal growth factor receptor (Homo sapiens) (P00533 whole entry, looked up): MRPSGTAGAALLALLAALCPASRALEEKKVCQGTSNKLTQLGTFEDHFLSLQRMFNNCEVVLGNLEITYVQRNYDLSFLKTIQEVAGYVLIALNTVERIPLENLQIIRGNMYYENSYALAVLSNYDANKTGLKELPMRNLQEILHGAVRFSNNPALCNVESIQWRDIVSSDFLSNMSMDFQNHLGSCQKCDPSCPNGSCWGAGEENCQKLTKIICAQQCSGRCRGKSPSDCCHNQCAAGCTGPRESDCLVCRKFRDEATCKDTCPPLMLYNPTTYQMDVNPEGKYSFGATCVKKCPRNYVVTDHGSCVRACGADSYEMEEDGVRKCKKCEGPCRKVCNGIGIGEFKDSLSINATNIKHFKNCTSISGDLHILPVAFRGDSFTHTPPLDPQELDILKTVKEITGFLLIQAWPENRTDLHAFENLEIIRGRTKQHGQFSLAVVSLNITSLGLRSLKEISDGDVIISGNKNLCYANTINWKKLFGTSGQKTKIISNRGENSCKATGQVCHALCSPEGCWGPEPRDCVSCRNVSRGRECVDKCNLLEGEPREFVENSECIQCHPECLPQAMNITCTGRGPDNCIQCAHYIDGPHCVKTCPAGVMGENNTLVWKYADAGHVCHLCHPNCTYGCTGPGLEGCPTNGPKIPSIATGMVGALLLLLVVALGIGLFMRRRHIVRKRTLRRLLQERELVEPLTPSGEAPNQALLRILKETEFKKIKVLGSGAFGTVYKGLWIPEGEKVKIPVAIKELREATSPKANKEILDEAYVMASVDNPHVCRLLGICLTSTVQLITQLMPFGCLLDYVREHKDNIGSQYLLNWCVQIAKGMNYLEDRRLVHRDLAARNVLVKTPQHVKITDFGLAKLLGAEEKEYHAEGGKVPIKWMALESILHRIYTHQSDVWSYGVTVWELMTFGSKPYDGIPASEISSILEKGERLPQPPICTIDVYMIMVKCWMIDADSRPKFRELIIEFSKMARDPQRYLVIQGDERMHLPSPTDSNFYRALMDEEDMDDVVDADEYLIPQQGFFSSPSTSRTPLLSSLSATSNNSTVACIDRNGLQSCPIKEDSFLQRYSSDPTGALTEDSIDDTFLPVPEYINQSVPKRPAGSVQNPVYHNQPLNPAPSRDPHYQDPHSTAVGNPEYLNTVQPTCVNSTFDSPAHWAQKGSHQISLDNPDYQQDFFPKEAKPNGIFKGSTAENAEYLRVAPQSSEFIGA
Chain of Fibroblast growth factor 10 (Homo sapiens) (O15520 whole entry, looked up): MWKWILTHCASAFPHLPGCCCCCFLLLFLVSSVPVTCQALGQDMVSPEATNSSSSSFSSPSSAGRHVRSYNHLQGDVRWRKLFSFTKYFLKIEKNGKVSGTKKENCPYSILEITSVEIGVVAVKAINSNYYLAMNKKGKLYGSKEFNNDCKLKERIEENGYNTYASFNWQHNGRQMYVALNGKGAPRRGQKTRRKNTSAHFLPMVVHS
Chain of Follistatin-related protein 3 (Homo sapiens) (O95633 whole entry, looked up): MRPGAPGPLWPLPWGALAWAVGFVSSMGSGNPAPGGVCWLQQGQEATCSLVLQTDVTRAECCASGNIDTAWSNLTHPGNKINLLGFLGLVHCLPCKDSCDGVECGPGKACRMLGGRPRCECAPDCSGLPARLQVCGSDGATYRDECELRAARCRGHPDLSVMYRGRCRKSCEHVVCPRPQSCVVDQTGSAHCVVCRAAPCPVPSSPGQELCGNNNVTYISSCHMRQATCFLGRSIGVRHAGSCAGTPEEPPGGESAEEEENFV
Chain of Dickkopf-related protein 1 (Homo sapiens) (O94907 whole entry, looked up): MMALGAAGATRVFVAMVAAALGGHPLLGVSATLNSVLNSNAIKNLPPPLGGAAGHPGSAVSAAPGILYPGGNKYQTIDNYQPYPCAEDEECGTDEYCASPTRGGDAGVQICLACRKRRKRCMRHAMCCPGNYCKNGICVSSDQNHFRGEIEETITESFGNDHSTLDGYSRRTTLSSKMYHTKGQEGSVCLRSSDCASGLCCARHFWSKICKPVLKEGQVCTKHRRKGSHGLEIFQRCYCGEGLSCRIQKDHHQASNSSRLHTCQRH

SMILES	composite z-score [1]	composite z-score [2]	composite z-score [3]	z-score [4]	composite z-score [5]	composite z-score [6]	composite z-score [7]	composite z-score [8]	composite z-score [9]	composite z-score [10]
CCOC(=O)C1=CC[C@@H](c2ccccc2)N(S(=O)(=O)c2ccc(C)cc2)[C@H]1C=C(C)C	0.625	0.367	0.688	-0.925 (inactive)	1.02	0.604	1.01	1.38	0.226	1.11
COCCOC(=O)N1C(=O)[C@@]2(c3cc(C#Cc4ccc(OC)cc4)ccc31)[C@H](C(N)=O)[C@H]1C(=O)O[C@H](c3ccccc3)[C@H](c3ccccc3)N1[C@@H]2c1ccc(OCCO)cc1	1.43	-0.178	-0.13	-0.853 (inactive)	1.42	1.33	0.769	1.34	0.631	0.343
CC(C)(C)OC(=O)CC[C@@]1(C(=O)N2CCCCC2)N=C(c2ccc(OCCCO)cc2)O[C@@H]1c1ccccc1CN=[N+]=[N-]	1.24	0.754	0.881	-2.55 (inactive)	0.56	0.53	0.0678	1.06	-0.0065	0.534
CN(C)CCCCCCNC(=O)[C@@H]1C[C@@H]2C(=O)NCC(=O)N2[C@@H]1c1ccc(O)cc1	1.25	-0.0528	-0.29	-0.326 (inactive)	1.4	1.36	0.59	1.46	1.19	0.678
O=C1c2ccccc2[C@](Cc2ccccc2I)(C(=O)NC2CC2)[C@H](c2ccc(CO)cc2)N1Cc1ccccc1Cl	0.453	0.831	0.995	0.119 (inactive)	0.652	1.28	-0.0191	0.345	0.0978	1.02
C[N+](C)(C)CCCC[C@@H]1NC(=O)[C@@H]2C[C@H](C(=O)NCCCCCNC(=O)CS)[C@H](c3cccc(OCCO)c3)N2C1=O	1.71	-0.14	-0.149	0.241 (inactive)	0.545	0.23	0.0868	-0.19	0.585	-0.003
O=C1NC(=O)C2C1C=CC(C(O)CCc1ccccc1)N2Nc1ccccn1 (stereo not given)	0.539	0.673	0.778	-0.735 (inactive)	0.165	0.44	0.261	0.155	0.156	0.584
NC(=O)NCC#Cc1ccc2c(c1)[C@]1(C(=O)N2)[C@H](c2ccc(O)cc2)N2[C@H](c3ccccc3)[C@H](c3ccccc3)OC(=O)[C@H]2[C@@H]1C(=O)NC[C@H](O)c1ccccc1	-0.227	0.004	0.725	-0.647 (inactive)	-1.39	-0.964	-1.2	-2.26	-1.53	-1.82
COc1ccccc1CN1C(=O)c2ccccc2[C@](Cc2ccccc2I)(C(=O)NCCN2CCOCC2)[C@@H]1c1ccc(CO)cc1	1.62	-0.0631	0.227	0.233 (inactive)	1.02	1.31	1.05	1.46	0.635	0.437
[N-]=[N+]=Nc1ccccc1[C@@H]1OC(c2ccc(OCCCO)cc2)=N[C@]1(CCS(=O)(=O)c1ccccc1)C(=O)NCc1ccccc1	1.29	1.24	1.28	0.385 (inactive)	1.25	0.309	0.0329	1.18	-0.244	1.06
C#CCNS(=O)(=O)N(C)C	0.365	-0.0521	-0.55	0.0242 (inactive)	0.296	0.642	0.469	0.31	0.216	-0.128
CCCN1C(=O)[C@@H]2Cc3c([nH]c4ccccc34)[C@@H](c3cccc(O)c3)N2C1=O	0.292	-0.0726	-0.0794	1.08 (inactive)	0.415	0.718	0.578	0.493	1.14	0.275
COCCOC(=O)N1C(=O)[C@@]2(c3cc(C#CCNC(N)=O)ccc31)[C@H](c1ccc(OCCO)cc1)N1[C@H](c3ccccc3)[C@H](c3ccccc3)OC(=O)[C@H]1[C@@H]2C(=O)N1CCN(c2ncccn2)CC1	0.832	0.46	0.978	-0.37 (inactive)	1.25	0.824	0.612	1.3	0.564	1.46
CO[C@H]1O[C@H](CO)[C@@H](OC(=O)Nc2cccc(F)c2)[C@H](OC(=O)Nc2ccc3c(c2)OCO3)[C@H]1OC(=O)Nc1ccc2c(c1)OCO2	0.932	0.0673	0.307	-0.197 (inactive)	0.693	0.26	0.199	0.55	0.177	0.674

From PubChem BioAssay
